A short description of assay [1]: NCI Yeast Anticancer Drug Screen. Data for the rad50 strain (AID 155).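 Also: 0% = growth of vehicle-only cultures of the same strain.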 Particulars: S. cerevisiae rad50 strain growth inhibition; at 50.0 µM; stronger effect = higher value. Put shortly: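 Genetically altered yeast (DNA repair pathway); compound treatment; growth inhibition vs vehicle ctrl.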
A short description of assay [2]: NCI Yeast Anticancer Drug Screen. Data for the mec2-1 strain (AID 157). Particulars: S. cerevisiae mec2-1 strain, at 50.0 µM, stronger effect = higher value. Put shortly: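 Readout is yeast growth inhibition, normalised to vehicle-treated controls, in the mec2-1 strain exposed to compound.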
A short description of assay [3]: NCI Yeast Anticancer Drug Screen. Data for the sgs1 mgt1 strain (AID 161).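 Also: 0% = growth of cultures given vehicle only.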 Particulars: S. cerevisiae sgs1 mgt1 strain, at 50.0 µM, stronger effect = higher value. Put shortly: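 Percent growth inhibition was derived by comparing compound-exposed mutant yeast with vehicle-exposed cultures. The strain carries alterations in DNA damage repair.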
Assay [4] is described as follows: NCI Yeast Anticancer Drug Screen. Data for the cln2 rad14 strain (AID 165).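 Also: 0% = growth equal to vehicle treated cultures.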 The following applies: S. cerevisiae cln2 rad14 strain, at 50.0 µM, stronger effect = higher value. An outline of the steps:
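Relative to vehicle controls, growth inhibition of compound-treated cln2 rad14 yeast was recorded.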

The nature of assay [5]: NCI Yeast Anticancer Drug Screen. Data for the bub3 strain (AID 167). The following applies: S. cerevisiae bub3 mutant strain, at 50.0 µM, stronger effect = higher value. Put shortly: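 Yeast carrying a defined mutation is treated with each compound, and growth is compared with that of vehicle-exposed cells to give inhibition.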
A short description of assay [6]: NCI Yeast Anticancer Drug Screen. Data for the mlh1 rad18 strain (AID 175). Particulars: S. cerevisiae mlh1 rad18 strain growth inhibition; at 50.0 µM; stronger effect = higher value. An outline of the steps: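 Test agents were incubated with a yeast strain of defined genotype (DNA damage repair defect). Inhibition of growth was derived by comparison with vehicle-exposed cultures.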

The panel holds about 79,000 compounds, 15% with a hit somewhere; the sample as a whole holds those more often. A number with no mark means an inactive call. Activity calls are given as the source filed them. Rule as the data show it: active = growth inhibition above about 70%; inactive = the rest.

Take `Nc1ccc(O)c(N)c1`: the growth inhibition in assay [1] was 35.1%; in assay [2], 23.5%; in assay [3], 26.6%; in assay [4], 13.9%; in assay [5], -8%; in assay [6], 31.4%.

`O=C1C=CC(=O)C2CC=CCC12` (stereo not drawn): the growth inhibition in assay [1] is 24.2%; in assay [2], 50.4%; in assay [3] it was 1.7%; in assay [4], -6.15%; in assay [5], 4.55%; in assay [6] it was 26.1%.

For the compound `CC(C)(OC(=O)Nc1ccccc1)c1ccc([N+](=O)[O-])cc1`, the growth inhibition in assay [1] was -5%; in assay [2], 9.1%; in assay [3], 13.2%; in assay [4], -25.5%; in assay [5], -22.7%; in assay [6], -4.45%.

As for `COc1cccc(C2N=NC3=C(CCCC3)N2O)c1O` (stereo not drawn), the growth inhibition in assay [1] is 14.4%; in assay [2] it was 11%; in assay [3] it was 10.2%; in assay [4], 21.4%; in assay [5] it was 25.1%; in assay [6] it was 19.5%.

With `COc1ccc(CC(N)C(=O)N2CCCCC2)cc1` (stereo not drawn), the growth inhibition was 8.45% in assay [1]; 0.8% in assay [2]; 13.2% in assay [3]; 8.15% in assay [4]; 8.4% in assay [5]; 6.75% in assay [6].

In the case of `Cc1ccc(C2CCC(C#N)=CN2C)cc1` (stereo not drawn), the growth inhibition is 11.5% in assay [1]; -0.25% in assay [2]; 1.5% in assay [3]; -39.4% in assay [4]; -13% in assay [5]; 3.6% in assay [6].

For the compound `O=C(Nc1ccn(C2CCC(COC(c3ccccc3)(c3ccccc3)c3ccccc3)O2)c(=O)n1)c1ccccc1` (stereo not drawn), the growth inhibition is 8.05% in assay [1]; 19.4% in assay [2]; 27.6% in assay [3]; -25% in assay [4]; -26.2% in assay [5]; 16.9% in assay [6].

On to `Cc1ccc(Nc2nnc(Nc3ccc(C)cn3)c3ccccc23)nc1`, for which the growth inhibition was -10.7% in assay [1]; -12.4% in assay [2]; -4.55% in assay [3]; -18.8% in assay [4]; 4.1% in assay [5]; -7.95% in assay [6].

Take `COc1ccc(Nc2cc(N)nc(N)n2)c(=S)[nH]1`: the growth inhibition in assay [1] is 0.05%; in assay [2] it was -2.85%; in assay [3], -5.15%; in assay [4], 1.75%; in assay [5], 3.05%; in assay [6] it was -0.95%.

For the compound `CN1CCC(O)(C#N)CC1`, the growth inhibition in assay [1] was -5.55%; in assay [2], 2%; in assay [3], -13.6%; in assay [4] it was -42.6%; in assay [5], 10.1%; in assay [6], -2.85%.

Turning to `Nc1c(Cl)ncnc1NCCc1ccccc1`, the growth inhibition in assay [1] is -3.35%; in assay [2], -16.1%; in assay [3], -15.4%; in assay [4], -45.1%; in assay [5], -11.8%; in assay [6] it was -11.8%.

As for `CCC(C)[N+](=O)[O-]` (stereo not drawn), the growth inhibition in assay [1] was 3.6%; in assay [2], -5.1%; in assay [3], -5.55%; in assay [4], -2.15%; in assay [5], 0.75%; in assay [6], 3.1%.

For the compound `Cc1cccc(C(=O)OC2CCCCC2)c1`, the growth inhibition is 1.85% in assay [1]; 1.2% in assay [2]; -3.1% in assay [3]; -30.4% in assay [4]; 23.9% in assay [5]; 0.5% in assay [6].

For `O=C(Nc1ccccc1)n1cc(-c2ccccn2)c(N2CCOCC2)n1`, the growth inhibition was -4.6% in assay [1]; -11.1% in assay [2]; 6.15% in assay [3]; -64.5% in assay [4]; -12.9% in assay [5]; -14.4% in assay [6].

In the case of `C=CCNC(=O)N(CCCCC(NC(C)=O)C(=O)NCc1ccccc1)Cc1ccccc1` (stereo not drawn), the growth inhibition is 11.7% in assay [1]; 6.55% in assay [2]; -12.7% in assay [3]; 11.5% in assay [4]; 16.4% in assay [5]; 11.9% in assay [6].

For the compound `COC(=O)[C@H](Cc1c[nH]c2ccccc12)NP(=O)(OCCC#N)OCC1OC(n2cc(C)c(=O)[nH]c2=O)CC1N=[N+]=[N-]` (stereo partly drawn), the growth inhibition is -13.6% in assay [1]; -33.1% in assay [2]; -23.4% in assay [3]; -13.3% in assay [4]; -30.8% in assay [5]; -65% in assay [6].

On to `C=C1C(=O)C[C@H]2[C@H]3CC[C@H](C(=O)O)[C@]12CC3(C)C`, for which the growth inhibition was 90.8% (active) in assay [1]; 93.8% (active) in assay [2]; 93.8% (active) in assay [3]; 87.7% (active) in assay [4]; 92.2% (active) in assay [5]; 92.1% (active) in assay [6].

In the case of `c1ccc2c(c1)nn1c3ccc4nonc4c3[n-][n+]21`, the growth inhibition in assay [1] was 1.2%; in assay [2], -0.5%; in assay [3], 25.9%; in assay [4] it was 13.2%; in assay [5], 31.4%; in assay [6] it was -11.4%.

With `CCC(=O)c1c2c(cc3ccccc13)CCCC2`, the growth inhibition is 11.7% in assay [1]; -10.7% in assay [2]; 7.3% in assay [3]; 3.85% in assay [4]; 38.2% in assay [5]; 34% in assay [6].

In the case of `O=C(NNC(=O)c1ccc(Cl)cc1Cl)c1ccccc1`, the growth inhibition was -13.8% in assay [1]; 0.2% in assay [2]; -4.75% in assay [3]; -9.9% in assay [4]; -9.2% in assay [5]; -7.8% in assay [6].

For `Cc1ccc(NC(=S)N(CCC#N)C2CCCCC2)cc1`, the growth inhibition in assay [1] is -7.6%; in assay [2], -10.1%; in assay [3], 16.2%; in assay [4] it was 6.95%; in assay [5], 6.3%; in assay [6], 0.85%.

For `CC/C=C(\C)C(C#N)(CC)C(=O)OCC` (stereo not drawn), the growth inhibition in assay [1] was 4.65%; in assay [2], -12.7%; in assay [3], -4.6%; in assay [4], 2.75%; in assay [5], -20.4%; in assay [6] it was 9.2%.

As to `CC(=O)Nc1ccc(NS(=O)(=O)c2ccc3nc(C)n(NS(=O)(=O)c4ccc(NC(C)=O)cc4)c(=O)c3c2)cc1`, the growth inhibition in assay [1] was 29.1%; in assay [2] it was 38%; in assay [3] it was 29.1%; in assay [4], 15.4%; in assay [5], 39.2%; in assay [6] it was 15.3%.

As for `Nc1ncc2c(n1)-c1ccccc1OC2NC1CC1` (stereo not drawn), the growth inhibition was 2.5% in assay [1]; 12.1% in assay [2]; -29.2% in assay [3]; -5.55% in assay [4]; -36.2% in assay [5]; -4.65% in assay [6].

Consider `COc1ccc(C2c3cc4c(cc3OC(NNS(=O)(=O)c3ccc(C)cc3)C2C)OCO4)cc1` (stereo not drawn), for which the growth inhibition in assay [1] is -22.4%; in assay [2] it was 12.9%; in assay [3] it was 9.55%; in assay [4], 4.4%; in assay [5], -5.1%; in assay [6], 34.2%.

Take `NC(=S)N/N=C/c1ccncc1`: the growth inhibition in assay [1] was -25.8%; in assay [2] it was -10.6%; in assay [3], -17.6%; in assay [4] it was -25.9%; in assay [5], 9.35%; in assay [6], -52.9%.

Regarding `NC(CCc1ccc2c(c1)OCO2)C(=O)O` (stereo not drawn), the growth inhibition in assay [1] is 5.35%; in assay [2], -11.8%; in assay [3] it was -3.55%; in assay [4], -47%; in assay [5], -5.8%; in assay [6], 22.9%.

With `OCc1c(-c2ccc(Cl)cc2)c(-c2ccc(Cl)cc2)c2n1CCC2`, the growth inhibition in assay [1] was -0.65%; in assay [2], -18%; in assay [3], 1.3%; in assay [4] it was 90.4% (active); in assay [5], -2.35%; in assay [6] it was -6.85%.

As for `COc1ccc(-c2cc(-c3ccncc3)[nH]c2-c2nccc3ccccc23)cc1`, the growth inhibition was 94.2% (active) in assay [1]; 82.7% (active) in assay [2]; 97.3% (active) in assay [3]; 79.5% (active) in assay [4]; 73.7% (active) in assay [5]; 85% (active) in assay [6].

`CC1=C(C#N)C(=N)OC1(C)C1CC(=O)C=CC1=O` (stereo not drawn): the growth inhibition is -11.5% in assay [1]; 27.4% in assay [2]; 7.9% in assay [3]; 20.5% in assay [4]; 4.55% in assay [5]; 4.6% in assay [6].

Take `COc1cc(C(C)c2cc3c(cc2OCCNC(=O)COc2cc4c(cc2C(C)c2cc(OC)c(OC)c(OC)c2)OCO4)OCO3)cc(OC)c1OC` (stereo not drawn): the growth inhibition in assay [1] is -31.9%; in assay [2] it was -28.6%; in assay [3], -25.6%; in assay [4], 4.8%; in assay [5], -19.6%; in assay [6], -24.9%.

`Cc1ccc(O)c(C2CC(C#N)CCN2C)c1` (stereo not drawn): the growth inhibition in assay [1] was -0.65%; in assay [2] it was -12.2%; in assay [3], -16.5%; in assay [4], -6.35%; in assay [5], -18.9%; in assay [6] it was -7.3%.

As to `C=C1C[C@]23CC[C@@H]4C(CO)(CO)CC(=O)C[C@]4(C)[C@@H]2C(O)C[C@H]1C3` (stereo partly drawn), the growth inhibition was 30.6% in assay [1]; 17.9% in assay [2]; 17.8% in assay [3]; -5.05% in assay [4]; 7.05% in assay [5]; 30.9% in assay [6].

As to `OCCCCCCCCCCCBr`, the growth inhibition was 28.4% in assay [1]; 4.05% in assay [2]; -3.1% in assay [3]; -27.1% in assay [4]; 9.4% in assay [5]; 17.1% in assay [6].

Consider `O=C1c2ccccc2C(=O)N1CC#CCN1C(=O)c2ccccc2C1=O`, for which the growth inhibition in assay [1] was -6.95%; in assay [2] it was -31.8%; in assay [3], 19.6%; in assay [4] it was -5.05%; in assay [5], -2.65%; in assay [6] it was -5.75%.

With `Cc1ccc(-c2cc(=O)c3cc(C)c(C)c(C(=O)O)c3o2)cc1C`, the growth inhibition in assay [1] was 11.6%; in assay [2], 20.6%; in assay [3] it was 30.5%; in assay [4], 23.5%; in assay [5], 6.25%; in assay [6] it was 20.7%.

In the case of `CCOC(=O)C(/C=C/C(C)C)(CC)C(=O)OCC`, the growth inhibition in assay [1] was -8.75%; in assay [2] it was 11.2%; in assay [3], 8.2%; in assay [4], 44.8%; in assay [5] it was -6.95%; in assay [6], 24.4%.

As for `CCC(=O)Nc1cc(Cl)c(Cl)cc1C`, the growth inhibition was -8.7% in assay [1]; -12.4% in assay [2]; -13.5% in assay [3]; -85.8% in assay [4]; -27.2% in assay [5]; -12% in assay [6].

These data come from PubChem BioAssay (NCI).
